# High-throughput results deposited in PubChem BioAssay by National Center for Advancing Translational Sciences (NCATS).
# Rows were chosen to be rich in hits. Some 5.7% of all compounds tested hit in one or more screens of this group.
# VP16 counter – Gal4-VP16 reporter inhibition counter-screen; AID 2546; 3.5% of 310,000 active; Potency, µM (top dose mostly 53.6 µM), without a hit: at the highest dose activity, negative = inhibition, hits mostly inhibitors; Drosophila S2 Gal4-VP16 UAS-luciferase, luminescence, 20 h;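 also: Gal4-VP16 expression switched on by copper sulfate through the metallothionein promoter; nearly all actives have a fitted effect of over 50% in size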
# RORg inh – inhibitors of mouse ROR gamma transcriptional activity. P51450. Drosophila S2 Gal4-RORgamma UAS-luciferase reporter, 20 h. Potency, µM (top dose mostly 53.6 µM), inactives show at the top dose activity change, negative = inhibition, most hits filed as inhibitors. 5.4% of 310,000 active. AID 2551; also: nearly all actives have a fitted effect of over 60% in size
#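 Luciferase reporter read in Schneider cells carrying Gal4-RORγ (mouse) and UAS-Photinus luciferase; cells given compound 1 h before 700 uM copper sulfate induction, then incubated 20 h at ambient temperature.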
# B2AR arrestin – agonists driving beta-arrestin recruitment to human beta2-adrenergic receptor | 0.02% of 330,000 active | beta-arrestin recruitment to beta2AR, cell-based reporter | P07550 | AID 492947 | Potency, µM (titrated, usually from 46.1 µM), for the others: at the highest dose activation, actives largely listed as activators;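 also: 0% = DMSO controls and full agonism = EC100 isoproterenol or metaproterenol; nearly all actives have a fitted effect of over 65% in size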
# Target sequence (P07550 whole entry, looked up): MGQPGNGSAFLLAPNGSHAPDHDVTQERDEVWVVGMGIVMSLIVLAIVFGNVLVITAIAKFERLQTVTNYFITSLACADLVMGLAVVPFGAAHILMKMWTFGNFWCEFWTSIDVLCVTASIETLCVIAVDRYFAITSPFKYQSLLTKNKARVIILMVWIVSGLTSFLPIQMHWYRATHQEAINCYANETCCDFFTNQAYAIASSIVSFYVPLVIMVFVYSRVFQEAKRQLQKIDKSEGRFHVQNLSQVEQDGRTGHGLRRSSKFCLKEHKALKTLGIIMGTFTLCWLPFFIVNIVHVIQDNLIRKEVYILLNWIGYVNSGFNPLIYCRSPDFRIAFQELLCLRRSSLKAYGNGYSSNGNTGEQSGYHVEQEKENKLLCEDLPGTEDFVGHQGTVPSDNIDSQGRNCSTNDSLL
# NPSR antagonist – blocks cAMP signaling of the human neuropeptide S receptor; Q6W5P4; CHO-NPSR cells, cAMP TR-FRET, antagonist mode; Potency, µM (top dose mostly 38.3 µM), without a hit: at the top dose activity change, negative = inhibition, hits mostly inhibitors; 1% of 220,000 active; AID 1461; also: nearly all actives have a fitted effect of over 50% in size
# Numbers without * were called inactive; ? = inconclusive; / = no result shown; ! = not active in a repeat; [ ] = remark or other dose. Calls follow the shape of the dose curve; as a rule, active = well fitted curve in the direction sought with a large enough effect; inconclusive = small, poorly fitted or top-dose-only effect, or another doubt; inactive = no such curve, though single readings can be large; an effect the other way counts as inactive or inconclusive. Unless noted, % is scaled to controls: 0 for no effect and ±100 for the full control effect; potency is read from the fitted curve at half-maximal effect.
SMILES,VP16 counter,RORg inh,B2AR arrestin,NPSR antagonist
O=[N+]([O-])c1cccc(/C=N/n2c(C3CCCCC3)n[nH]c2=S)c1,4.47µM*,3.98µM*,-1.0%,-22.1%
CO[C@@H]1/C=C\CC(=O)N[C@@H](C)C(=O)OC[C@@H](OC)[C@H](C)CCCC(=O)OC[C@H]1C,-11.4%[10 µM],16.1%[10 µM],/,/
CCOc1ccc(C(=O)N/N=C/c2ccccc2[N+](=O)[O-])cc1,?,-33.4%,-0.7%,-10.4%
COc1cc(NS(=O)(=O)c2ccc(OC)c(C)c2C)c(OC)cc1Cl,6.31µM*,?,0.3%,20µM*
CCCS/C(N)=N/N=C/c1cc(C)ccc1O,2µM*,0.891µM*,-0.1%,-2.8%[46.1 µM]
Cc1nnc2n(Cc3ccccc3)c(=O)c3c4c(sc3n12)CCCC4,?,11.2µM*,-0.2%,-5.2%[46.1 µM]
CC1CN(C(=O)CCC(=O)NCc2ccccc2Cl)c2ccccc2S1 (stereo not given),1.7%,0.8%,0.2%,/
CCOC(=O)N1CCC(N2CCCC(C(=O)c3ccccc3OC)C2)CC1 (stereo not given),-7.5%,2.4%,-1.0%,-7.4%
COc1cnc(-c2ccccn2)nc1Sc1c(Cl)cccc1Cl,10µM*,3.16µM*,0.8%,?
COc1cc(C(=O)OC(C)CN2CCCCC2)cc(OC)c1OC (stereo not given),1.2%,-5.0%,-0.4%,/
Nc1cc(Cl)c([N+](=O)[O-])cc1O,?,39.9%,/,/
CCOc1ccc(-n2cnc3scc(-c4ccc(OC)c(OC)c4)c3c2=O)cc1,-2.6%,35.3%,3.9%,55.8%
CCOC(=O)c1c(-c2ccc(C)c(C)c2)csc1NC(=O)C1CC=CCC1C(=O)O (stereo not given),-10.1%,-16.7%,-0.2%,10µM*
NC(=S)C1COc2ccccc2O1 (stereo not given),-29.3%,12.6µM*,0.4%,14.3%
C/C(=N/NC(N)=S)c1cc2ccc(O)cc2oc1=O,-9.8%,?,-0.3%,-7.9%
C=CCN=C1N[C@@H](c2ccc(Br)cc2)C(C(=O)OC)=C(C)N1Cc1ccccc1,-14.4%,28.8%,0.1%,/
CNC(=O)c1[nH]cnc1C(=O)Nc1ccccc1OC,15.8µM*,12.6µM*,-0.2%,8.8%[46.1 µM]
Cc1ccccc1-n1c(C)cc(/C=N/Nc2ccc([N+](=O)[O-])cn2)c1C,5.62µM*,6.31µM*,0.2%,18.3%[46.1 µM]
O=C(c1cc(-c2ccc(Cl)cc2Cl)on1)N1CCOCC1,?,10µM*,0.4%,-3.8%[46.1 µM]
O=C(N/N=C/C=C/c1ccccc1)c1ccncc1,7.08µM*,2.82µM*,-0.9%,-15.9%
CC(=O)NC(c1ccco1)c1cc(F)c2cccnc2c1O (stereo not given),/,/,6.6%,/
CCN1C(=O)C(=O)N(CC(=O)NC(C)CCc2ccccc2)C1=O (stereo not given),/,/,-0.2%,/
Cc1cc(=O)oc2cc(OCC(=O)N/N=C/c3ccccc3O)ccc12,-18.7%,2.24µM*,-0.2%,/
CC(C)NC(=O)C1COc2ccccc2O1 (stereo not given),1.1%,-33.1%,-1.0%,-19.5%
COc1cc(NS(=O)(=O)c2cc(C(=O)NCCc3ccccn3)ccc2OC)cc(OC)c1,/,/,0.4%,/
SMILES,VP16 counter,RORg inh,B2AR arrestin,NPSR antagonist
CC1CC(C)(C)NC(=S)N1CCCC(=O)Nc1ccc(Cl)cc1 (stereo not given),?,3.98µM*,0.0%,-8.9%
O=[N+]([O-])c1ccc2c(c1)C(O)n1nc(-c3ccc(Cl)cc3Cl)nc1S2 (stereo not given),?,11.2µM*,-0.1%,0.8%[46.1 µM]
Cc1ccc(NC(=S)C2=C(O)c3ccccc3N(C)S2(=O)=O)cc1,17.8µM*,?,0.4%,-11.5%[46.1 µM]
CN(C)c1ccc(-n2cccc2/C=C/[N+](=O)[O-])cc1,-6.4%[10 µM],11.2µM*,-0.3%,7.94µM*
CC(=O)CSc1ncnc2sc3c(c12)CCCC3,10.7%,-28.6%,-0.3%,1.7%
Cc1c(C(=O)N2CCC[C@H]2CO)oc2c(F)cccc12,-4.5%,0.2%,-0.2%,/
CCNc1ccccc(C(=O)/C=C/c2ccc3c(c2)OCO3)c1=O,?,7.94µM*,0.4%,-19.7%[46.1 µM]
COc1ccc(OC)c(NC(=O)C(CC(=O)O)NCc2ccco2)c1 (stereo not given),-15.3%,-0.3%,-0.8%,0.0%[46.1 µM]
Cc1[nH]c2ccccc2c1/C=N/NC(=S)NC(C)C,7.08µM*,2.51µM*,-0.4%,-14.3%
COc1ccccc1-c1nnc(NC(=O)c2ccc(S(=O)(=O)N3CCOCC3)cc2)o1,0.631µM*,0.708µM*,0.0%,/
CCOC(=O)C1=C(N)Oc2ccc(Br)cc2C1C(C#N)C(=O)OCC (stereo not given),-10.7%,-3.4%,/,/
COC(=O)c1sc2cc(=O)n(-c3cccc(C(F)(F)F)c3)nc2c1O,-7.4%,4.3%,-0.2%,10µM*
COc1ccc(-c2nc3cnc(N4CCN(C)CC4)nc3n(CCc3ccccc3)c2=O)cc1,0.3%,-1.1%,/,/
Cn1c(=O)c2c(nc(N3CCOCC3)n2C/C=C/c2ccccc2)n(C)c1=O,2.7%,1.3%,-0.9%,22.1%
COC(=O)C1(c2ccccc2)NC(c2ccc(O)cc2)C2C(=O)N(c3ccc4c(c3)OCO4)C(=O)C21 (stereo not given),0.3%,0.6%,-0.3%,6.0%
CSc1ccccc1NC(=S)NC1CCCCC1,?,3.55µM*,0.0%,-20.4%
CC(C)C(NC(N)=O)C(=O)NC1CCCCC1 (stereo not given),-0.5%,-6.2%,0.1%,15.0%
O=C(O)CSCC(=O)Nc1ccc(-c2nc3ccccc3s2)cc1,-21.6%,?,-0.2%,2.5%
CC(=O)N1CCN(C(=S)NCCc2ccccc2)CC1,0.3%,22.4%,-0.5%,22.7%
Cn1c(C2=C(O)CN(Cc3ccccc3)C2=N)nc2ccccc21,-7.1%,-11.3%,0.0%,-23.6%
S=c1[nH]nc(-c2ccco2)n1/N=C/c1c(Cl)cccc1Cl,1.0%,20.1%,4.9%,12.4%
Oc1c(Br)cc(/C=N/NC(=S)NCc2ccco2)cc1Br,-10.4%,?,-0.6%,48.4%
O=C(N/N=C/c1ccc(N2CCOCC2)s1)c1ccccc1Cl,?,7.94µM*,0.1%,-38.4%
Cc1ccccc1Oc1cc(NC(=O)CCCn2nc(C)c([N+](=O)[O-])c2C)cc([N+](=O)[O-])c1,-93.2%,40.7%[10 µM],-0.1%,-54.7%
CC(=O)OCC(NC(=O)C(CCCCNC(=O)OCc1ccccc1)NC(=O)OC(C)(C)C)C1OC(n2ccc(=O)[nH]c2=O)C(OC(C)=O)C1OC(C)=O (stereo not given),-4.9%,15.3%,/,/
SMILES,VP16 counter,RORg inh,B2AR arrestin,NPSR antagonist
CNCCCC12CCC(c3ccccc31)c1ccccc12,?,10µM*!,-0.1%,-7.0%
C/C(=N\Nc1nc2ccccc2[nH]1)c1ccccn1,-70.1%,2.51µM*,-0.8%,/
CCCNC(=O)OC[C@@H]1O[C@H](CCO/N=C(\C)CCN2CCc3nc(CC)c(CC)cc3C2)C=C[C@@H]1Oc1ccc(OC)cc1,-0.9%[10 µM],-6.4%[10 µM],/,/
CN(C)c1ccc(N2C(=O)CSC2=S)cc1,?,?,3.9%,-20.8%
CC12CCC(=O)N1C(C(=O)NNC(=O)COc1ccc(Br)cc1)CS2 (stereo not given),/,/,-0.3%,/
COc1cc(/C=N/NC(=O)c2ccc(COc3cc(C)ccc3C(C)C)cc2)cc(OC)c1O,15.8µM*,?,-1.6%,-37.6%
CC1=C(C(=O)N(C)C)C(c2cccs2)NC(=O)N1 (stereo not given),-0.6%,18.8%,0.2%,8.7%[46.1 µM]
NCC(O)C1CCCCCCC1 (stereo not given),/,/,/,5.9%[46.1 µM]
CCn1c(/C=C/c2ccccc2)nc2ccccc2c1=O,-7.2%,33.4%,-0.5%,56.2%
